{"source": "PubChem BioAssay AID651864", "about": "(Broad Institute, 2012)", "note": "Measured potencies and affinities stand elsewhere. Values without a mark were called inactive. No rule for the calls is given here."}
{"assay": "HeLa cell cytotoxicity, dose response, cytotoxicity control, 24 h, plate reader, powder samples, set 3 (AID 651864)", "conditions": "HeLa viability, CellTiter-Glo ATP luminescence; series mostly up to 80 µM; activity change, negative = cytotoxicity: at the top concentration", "units": {"activity change, negative = cytotoxicity": "%"}}
{"smiles": "c1ccc(-n2nnnc2NCc2ccc(N3CCCC3)cc2)cc1", "activity change, negative = cytotoxicity": 4.99}
{"smiles": "CCn1nnnc1NCc1ccc(N2CCCCC2)cc1", "activity change, negative = cytotoxicity": -1.74}
{"smiles": "CCn1nnnc1NCc1cccc(N2CCCC2)c1", "activity change, negative = cytotoxicity": -7.97}
{"smiles": "CCn1nnnc1NCc1ccc(C(C)C)cc1", "activity change, negative = cytotoxicity": 0.265}
{"smiles": "CC(C)NC(=O)Cc1ccc(-c2ccccc2)cc1", "activity change, negative = cytotoxicity": 3.84}
{"smiles": "CC1(NC(=O)Cc2ccc(-c3ccccc3)cc2)COC1", "activity change, negative = cytotoxicity": 4.83}
{"smiles": "O=C(Cc1cccc(F)c1)NC1CCCC1", "activity change, negative = cytotoxicity": 6.37}
{"smiles": "CCCn1nnnc1NCc1ccc(C(C)C)cc1", "activity change, negative = cytotoxicity": 1.72}
{"smiles": "c1ccc(Cn2nnnc2NCc2ccc(N3CCCC3)cc2)cc1", "activity change, negative = cytotoxicity": 2.68}
{"smiles": "CCCn1nnnc1NCc1ccccc1Cl", "activity change, negative = cytotoxicity": -9.87}
{"smiles": "CCn1nnnc1NCc1ccc(N2CCCC2)cc1", "activity change, negative = cytotoxicity": 1.15}
{"smiles": "COc1ccc(CC(=O)NC2CCCC2)cc1", "activity change, negative = cytotoxicity": 2.25}
{"smiles": "CCn1nnc(NCc2ccc(C)cc2)n1", "activity change, negative = cytotoxicity": 1.73}
{"smiles": "CCCCn1nnnc1NCc1ccc(N2CCCC2)cc1", "activity change, negative = cytotoxicity": -9.35}
{"smiles": "O=C(Cc1ccccc1C(F)(F)F)NC1CCCC1", "activity change, negative = cytotoxicity": 8.84}
{"smiles": "O=C(Cc1ccccc1OC(F)(F)F)NC1CCCC1", "activity change, negative = cytotoxicity": 8.23}
{"smiles": "O=C(Cc1ccc(-c2ccccc2)cc1)NC1CCOCC1", "activity change, negative = cytotoxicity": 1.16}
{"smiles": "O=C(Cc1ccccc1Cl)NC1CCCC1", "activity change, negative = cytotoxicity": -0.086}
{"smiles": "O=C(Cc1ccc(-c2ccccc2)cc1)NC1CCC1", "activity change, negative = cytotoxicity": 1.56}
{"smiles": "O=C(Cc1ccc(-c2ccccc2)cc1)NC1CC1", "activity change, negative = cytotoxicity": 3.37}
{"smiles": "CC(C)c1ccc(CNc2nnnn2C)cc1", "activity change, negative = cytotoxicity": -2.22}
{"smiles": "CCn1nnnc1CCc1ccc(N2CCCC2)cc1", "activity change, negative = cytotoxicity": -12.4}
{"smiles": "O=C(Cc1ccccc1F)NC1CCCC1", "activity change, negative = cytotoxicity": 8.61}
{"smiles": "CS(=O)(=O)c1ccc(CC(=O)NC2CCCC2)cc1", "activity change, negative = cytotoxicity": 9.49}
{"smiles": "Cn1nnnc1NCc1ccc(N2CCCC2)cc1", "activity change, negative = cytotoxicity": 9.42}
